Most compounds without a hit are left out; they make up all but 8.1% or so of the library.
KB-V1 cytotox = qHTS assay for MDR1-selective chemotherapeutics: Primary screen using the drug-selected MDR subline cells KB-V1 | KB-V1 MDR cells viability, CellTiter-Glo, 72 h | Potency, µM (series often up to 46.1 µM), usual class: cytotoxic | 3.4% of 400,000 active | AID 1347076, 2019; note: % is set by controls: 0 for no effect and ±100 for the full control effect; nearly all actives have a fitted effect of over 60% in size
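Luminescent ATP read-out (CellTiter-Glo, 10 min) measures survival of drug-selected KB-V1 MDR cells after 72 h, 37 degrees C compound exposure. Medium: phenol-red-free DMEM, 10% FBS. Values from fitted concentration-response curves.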
KB-3-1 cytotox = qHTS assay for MDR1-selective chemotherapeutics: Primary screen using the parental adenocarcinoma cell KB-3-1 | KB-3-1 viability, CellTiter-Glo ATP luminescence, 72 h | Potency, µM (doses to about 46.1 µM), actives largely listed as cytotoxic | 1.4% of 400,000 active | AID 1347075, 2019; note: % is set by controls: 0 for no effect and ±100 for the full control effect; nearly all actives have a fitted effect of over 60% in size
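Parental KB-3-1 viability, qHTS format: 72 h compound exposure, 37 °C; CellTiter-Glo; media-only wells and DMSO plates as controls; concentration-effect fits on corrected data.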
ELG1 DNA repair = qHTS screen for small molecules that inhibit ELG1-dependent DNA repair in human embryonic kidney (HEK293T) cells expressing luciferase-tagged ELG1 | HEK293T ELG1-luciferase reporter, luminescence, 16 h; DNA damage induced by 5-fluorouridine | Potency, µM (highest dose often 46.1 µM), for inactives: top-dose activity change, negative = inhibition, hits mostly inhibitors | 2.3% of 330,000 active; note: % is set by controls: 0 for no effect and ±100 for the full control effect; nearly all actives have a fitted effect of over 55% in size
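Step one: seed 2,000 cells per well. Step two: pin-transfer compound or DMSO alongside 5-fluorouridine. Step three: incubate 16 hr, 37 °C, 5% CO2. Step four: add ONE-Glo, wait 30 min, read luminescence.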
SW480 rereplic = A quantitative high throughput screen for small molecules that induce DNA re-replication in SW480 colon adenocarcinoma cells; SW480 DNA re-replication, Hoechst DNA content imaging, 48 h; 1.8% of 340,000 active; AID 624297, 2012; Potency, µM (titrated, usually from 46.1 µM), inactives show at the highest dose re-replication activation, most hits filed as activators; note: % of control where 0% means no effect; nearly all actives have a fitted effect of over 55% in size
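DNA re-replication was detected as more nuclei of elevated Hoechst intensity after 48 hr exposure to compound (23 nL pinned per well of 250 cells).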
MCF10A rerep = A quantitative high throughput screen for small molecules that induce DNA re-replication in MCF 10a normal breast cells; MCF 10A DNA re-replication, Hoechst nuclear intensity, 48 h; Potency, µM (series often up to 46.1 µM), for inactives: at the top dose activity, positive = re-replication, usual class: activators; 2.9% of 350,000 active; note: % of control where 0% means no effect; nearly all actives have a fitted effect of over 50% in size
Numbers without * were called inactive; i = inactive; ? = inconclusive; . = no result given; ! = a repeat was not active; [ ] = dose if it differs, or a comment. Calls come from the whole dose curve; as a rule, active = well fitted curve in the direction sought with a large enough effect; inconclusive = small, poorly fitted or top-dose-only effect, or another doubt; inactive = no such curve, though single readings can be large; an effect the other way counts as inactive or inconclusive. Potency is the fitted concentration of half-maximal effect.

SMILES | KB-V1 cytotox | KB-3-1 cytotox | ELG1 DNA repair | SW480 rereplic | MCF10A rerep
Cc1ccc2nc(N3CCN(Cc4nnnn4C4CCCC4)CC3)c(C#N)cc2c1 | 20.6µM* | i | ? | -6.3% | ?
COc1cccc(NC(=O)c2cc(C(=O)Nc3cccc(OC)c3)n(C)n2)c1 | ? | ? | 13µM* | 1.1%[9.22 µM] | 14.8%
CCCC(=O)Nc1nnc(SCC(=O)Nc2ccc(OCC)cc2)s1 | i | i | . | . | .
Cc1ccc(S(=O)(=O)N(C)C)cc1NC(=O)c1cc(S(=O)(=O)N2CCCCC2)ccc1N1CCOCC1 | i | i | 10.3µM* | 25.3% | 0.2%
CC(C)(C)c1ccc(-c2cn(-c3ccc(Br)cc3)c3[n+]2CCCS3)cc1 | i | ? | 4.11µM* | 0.8% | ?
CC(C)n1cnc2c(Nc3cccc(Cl)c3)nc(NCCCO)nc21 | i | i | ? | ? | 18.8%
COc1cc(N(C)C)c(OC)cc1/C=C1\C=Cc2ccccc21 | i | i | . | . | .
Cn1c(NCc2cccnc2)nc2cc(-c3ccc(C(=O)N4CCOCC4)cc3)sc2c1=O | i | i | . | . | .
CCOC(=O)CN1N=C(/C=C/c2ccccc2)CCC1=O | i | i | . | -2.7% | 1.0%
COc1ccccc1C1=NOC(COc2ccc3c(C)cc(=O)oc3c2)C1 (stereo not given) | 18.4µM* | 1.16µM* | -10.6% | 8.2µM* | 1.64µM*
Cc1ccc2c(c1)N(CC(=O)N1CCCCCC1)C(=O)C(C)O2 (stereo not given) | i | i | 18.2% | -5.7% | 6.1%
CC1(C(=O)N2CCN(C(=O)c3ccco3)CC2)CC1(Br)Br (stereo not given) | i | i | 10.4% | -16.5% | -41.5%
CC(C)Cc1cc(C(=O)Nc2sc3c(c2C#N)CCC3)no1 | i | i | 4.2% | 1.1% | 2.0%
CCC(=O)c1ccc(N2CCN(C(=O)c3ccc(Br)cc3)CC2)c(F)c1 | 14.6µM* | i | 18.9% | -1.4% | 4.3%
COC(=O)N/N=C/c1c(C)c(C(=O)c2ccc(F)cc2)n2ccccc12 | 23.1µM* | i | 23.1µM* | -27.9% | ?
N#Cc1c(N)n(-c2ccc(N)cc2)c2nc3ccccc3nc12 | i | i | -3.8% | -94.5% | -3.5%
COc1ccccc1NC(=O)CSc1nc2ccccc2n1C(C)=O | 16.4µM* | i | -20.7% | 0.4% | 17.3%
C=CCn1c(SCC(=O)c2[nH]c(C)c(C(=O)OCC)c2C)nc2scc(-c3ccc(OC)cc3)c2c1=O | ? | 4.61µM* | ? | ? | ?
O=C(COC(=O)c1ccccc1O)Nc1cc([N+](=O)[O-])ccc1Cl | i | i | -6.2% | 0.5% | -0.7%
COCC(C)n1c(C)cc(C(=O)CSc2nc3ccccc3c(=O)[nH]2)c1C (stereo not given) | 2.59µM* | 20.6µM* | 16.4µM* | -1.8% | ?
COc1ccc(-c2cc(=O)n(-c3nc4ccccc4[nH]3)[nH]2)cc1 | i | 20.6µM* | ? | ? | 18.4µM*
COc1ccc(C2C(C#N)=C(N)Oc3cc(N)ccc32)cc1 (stereo not given) | i | i | -6.0% | -8.6% | 13.7%
CCCCNc1c(-c2ccc(SC3CCCCC3)c(OC)c2)nc2ccc(C)cn12 | ? | ? | ? | ? | 10.3µM*
CCCN1CCN(c2nnc(-n3cccc3C(=O)Nc3ccccc3C(F)(F)F)s2)CC1 | i | i | . | . | .
COC(=O)C1CC(O)C(O)C(O)C1 (stereo not given) | i | i | . | -38.6% | 5.2%
SMILES | KB-V1 cytotox | KB-3-1 cytotox | ELG1 DNA repair | SW480 rereplic | MCF10A rerep
CCCCCC(=O)Nc1ccc(NC(=O)c2cc3ccccc3o2)c(OC)c1 | i | i | . | . | .
O=c1c2ccccc2nc(/C=C/c2cc(Br)ccc2O)n1CCCO | ? | 20.6µM* | ? | ? | ?
O=C(N/N=C/c1cccc([N+](=O)[O-])c1)c1cc(-c2ccc3c(c2)OCO3)n[nH]1 | i | i | 19.0% | -121.9% | 11.6µM*
CN=C1c2cc3cc(OC)ccc3n2CCN1Cc1ccccc1 | 16.4µM* | 8.2µM* | ? | 11.2µM* | 20.6µM*
O=C1C=C(c2ccc3[nH]ccc3c2)C[C@@H](c2ccc(F)cc2)C1 | i | ? | ? | 1.9% | 20.6µM*
Cc1cc(C)c2c(/C=C/c3ccc(N(C)C)cc3)ccnc2c1 | ? | i | . | . | .
CSc1nsc(SC)c1C(=O)N1CCN(S(=O)(=O)c2ccc(C)cc2)C1C(C)C (stereo not given) | ? | i | 18.4µM* | -0.7% | 3.6%
COc1ccc(NC(=S)N2CCC(Cc3ccccc3)CC2)cc1 | i | i | ? | -2.3% | 7.2%
COc1cccc(NC(=O)Nc2nc(SC)ns2)c1 | ? | i | ? | ? | 3.7%
O=C(Nc1cccc(S(=O)(=O)N2CCCCC2)c1)c1ccc2c(=O)n3c(nc2c1)CCCCC3 | 5.8µM* | 11.6µM* | 4.11µM* | -7.7% | 23.8%
O=C(CCc1nc2ccccc2c(=O)[nH]1)NNC(=O)c1ccc(F)cc1 | i | i | -3.5% | -1.6% | -0.1%
COc1ccccc1C(=O)Nc1ccc(Cc2ccncc2)cc1 | 9.2µM* | ? | 0.4% | 4.0% | -36.6%
CC1=C(C(=O)OCc2ccc3c(c2)OCO3)C(c2cccc([N+](=O)[O-])c2)NC(=O)N1 (stereo not given) | i | i | 7.3µM* | 3.9% | 4.6%
CC(C)N1C(=O)C(=O)N(CC(=O)N(C)c2ccccc2)C1=O | ? | i | 10.9% | -13.5% | 3.7%
COc1cc(-c2cc(C(=O)Nc3ccc(O)cc3)c3ccccc3n2)cc(OC)c1OC | i | i | 5.8µM* | -2.7% | 7.9%
CCOc1ccc(C(=O)OCC(=O)NC2CCCCCCC2)cc1 | i | i | 8.7% | 36.6% | 4.4%
Fc1ccc([C@@H]2CCNC[C@H]2COc2ccc3c(c2)OCO3)cc1 | 23.1µM*! | ? | ? | ? | ?
CC1CN(c2ccccn2)C(C)CN1C(=S)Nc1ccccc1 (stereo not given) | 23.1µM* | i | . | -2.9% | -1.2%
C=CCSc1nnc(C)c(/C=C/Nc2ccc(Cl)cc2)n1 | i | i | -8.1% | ? | 20.6µM*
Cc1ccc([N+](=O)[O-])c(OCCn2cnc3ccccc32)c1 | 14.6µM* | ? | ? | 3.3% | 0.0%
O=C(Oc1cccc(/C=N/Nc2nc(Nc3ccccc3)nc(N3CCOCC3)n2)c1)c1ccco1 | 14.6µM* | i | 9.2µM* | ? | ?
OC(COc1c(F)cc(Br)cc1F)CN1CCN(c2ccc(F)cc2)CC1 (stereo not given) | 16.4µM* | ? | -26.9% | -3.5% | 17.4%
COc1ccc2c(c1OC)C(=O)N1c3ccccc3C(=O)N(Cc3ccco3)C21 (stereo not given) | ? | i | . | . | .
CC(=O)c1cccc(NC(=O)c2cccc3c(-c4cnn(C)c4)coc23)c1 | ? | i | . | . | .
O=[N+]([O-])O[C@H]1CO[C@H]2[C@@H]1OC[C@H]2O | . | . | . | 0.8% | -1.3%
CN=c1scc(C)n1/N=C/c1cc(Br)c(O)c(Br)c1 | i | i | 8.6% | -1.7% | ?
